Experimental findings from PubChem BioAssay (NCATS) are described below.

Each structure is given as a SMILES string. “And” between values parts separate entries of the source, which are not always exact repeats. Equal values may be shown once. Values without a mark were called inactive. Inconclusive results are not listed. A call without a number means that no potency is given here. The source made the active and inactive calls. Unless noted, calls come from the whole dose curve; as a rule, active = well fitted curve in the direction sought with a large enough effect; inconclusive = small, poorly fitted or top-dose-only effect, or another doubt; inactive = no such curve, though single readings can be large; an effect the other way counts as inactive or inconclusive. Where a SMILES comes first, the peptide text is derived from it.

The first test can be described thus: qHTS assay for small molecule agonists of the antioxidant response element (ARE) signaling pathway measured by Nrf2-dependant transcriptional activity - cell viability counter screen (AID 720653; active = well fitted curve in the direction sought with a large enough effect in the repeat runs; an effect the other way counts as inactive or inconclusive). The following applies: ARE-bla HepG2 viability, CellTiter-Glo ATP luminescence, 16 h; max response: active compounds read low. In a few lines: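 ARE-bla HepG2 cells (2,000/well) rested 5 hrs at 37C/5% CO2, then exposed to compounds in DMSO for 16 hrs. Viability was read in the same wells as intracellular ATP by luminescence, 30 min at room temperature after reagent addition.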
Background: qHTS replaces the single test concentration by a dilution series.
As for `O=C(Oc1ccccc1)c1cccc(C(=O)Oc2ccccc2)c1`, the max response is -2.16%. `CC(C)(C)c1ccc(O)c(O)c1`: the max response is -2.01% and -13.6%.

In the case of `CCCCC(CC)COC(=O)c1ccccc1C(=O)O` (configuration not stated), the max response is 4.74% and -13.7%.

A short description of a further test: qHTS Assay for Identifying Gametocytocidal Compounds (AID 743244).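 For max response: actives lower the fluorescent signal which means gametocytes are killed.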 Note: potency is the fitted concentration of half-maximal effect. Particulars: P. falciparum 3D7 stage III-V gametocytes, alamarBlue, 72 h; max response: active compounds read low. In a few lines: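 P. falciparum 3D7 stage III–V gametocytes (20,000 cells/well) were exposed to compounds for 72 h at 37 °C, 5% CO2. AlamarBlue was then added for 24 h; decreased resorufin fluorescence (Ex 525/Em 598 nm) indicated loss of viability.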
In the case of `O=C(O)CNC(=O)CNC(=O)CNC(=O)CSC(=O)c1ccccc1`, the max response is 0.93%. Take `CSCC[C@H](NC(=O)[C@H](Cc1c[nH]c2ccccc12)NC(=O)CCNC(=O)OC(C)(C)C)C(=O)N[C@@H](CC(=O)O)C(=O)N[C@@H](Cc1ccccc1)C(N)=O`: the max response was -18.5%.

Regarding `CC(C)(C)C(O)/C=C/c1ccc2c(c1)OCO2` (configuration not stated), the max response is -15.2%. Still for that read-out and setting: in the case of `NC(N)=NCCCCN=C(N)N` it was 2.24% and 15.3%. Take `Cc1cc2nc3ccc(=[N+](C)C)cc-3sc2cc1N`: the Potency is 6.31 µM (active).

With `O=C(OCC1(COC(=O)c2cccnc2)CCCC(COC(=O)c2cccnc2)(COC(=O)c2cccnc2)C1O)c1cccnc1`, the max response was -9.22%. Same read-out and setting: then `O=C(CCC1CCN(Cc2ccccc2)CC1)c1ccc2c(c1)NCCCC2`, with -4.54%. The same measure, in the same setting: in the case of `O=C(Oc1ccccc1)c1cccc(C(=O)Oc2ccccc2)c1` it was -7.52%; in that of `CC(=O)OCC(=O)Nc1cc(C#N)cc(NC(=O)COC(C)=O)c1Cl`, -6.24%; in that of `CCCc1c2oc(C(=O)O)cc(=O)c2cc2c(=O)cc(C(=O)O)n(CC)c12`, -6.99%. Same read-out and setting: then `O=C(CCCCC(=O)Nc1c(I)cc(I)c(C(=O)O)c1I)Nc1c(I)cc(I)c(C(=O)O)c1I`, with 35.4%; and `CCCCC(CC)COC(=O)c1ccccc1C(=O)O` (configuration not stated), with -17.7%.

As for `CC(C)(C)C(=O)OCOC(=O)C1N2C(=O)CC2S(=O)(=O)C1(C)C` (configuration not stated), the max response is 0.683%. For the compound `CO[C@@H]1[C@@H](OC)[C@H](C)[C@@](O)(CC(=O)O)O[C@H]1[C@H](C)[C@H]1O[C@@]2(CC[C@@](C)([C@H]3CC[C@@](C)([C@@H]4O[C@@H]([C@H]5O[C@](C)(O)[C@H](C)C[C@@H]5C)C[C@@H]4OC4C[C@H](OC)[C@@H](OC)[C@H](C)O4)O3)O2)C[C@H](O)[C@H]1C` (some centres not stated), the Potency was 0.0935 µM (active).

Consider `N#C/C(=C1/SC[C@@H](c2ccc(Cl)cc2Cl)S1)n1ccnc1`, for which the max response was 8.83% and -5.83% and 7.31%. Regarding `O=C(NN1CCCC1)NS(=O)(=O)c1ccc(Cl)cc1`, the max response was 0.581%.

Another test is described as follows: qHTS assay for cell viability of HEK293 cells (AID 743288). Note: nearly all actives have a fitted effect of over 50% in size. Particulars: ATP luminescence (CellTiter-Glo), 18 h, active compounds read low. A digest of the protocol:
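Steps: plate 2,000 parental HEK293 cells per well; incubate ≥5 h, 37 C; add compounds in DMSO; incubate 18 h, 37 C; add CellTiter-Glo; wait 30 min at room temperature; read luminescence.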
For the compound `O=C(Oc1ccccc1)c1cccc(C(=O)Oc2ccccc2)c1`, the max response is -18.4%. Same read-out and setting: in the case of `CC(C)(C)c1ccc(O)c(O)c1` it was -4.72% and -5.96%; in that of `CCCCC(CC)COC(=O)c1ccccc1C(=O)O` (configuration not stated), -6.66% and 0.856%.

The nature of another test: qHTS assay for cell viability of the p53RE-bla HCT-116 cell line (AID 743292). Note: nearly all actives have a fitted effect of over 55% in size. The following applies: p53RE-bla HCT-116 viability, ATP luminescence, 16 h; series mostly up to 95 µM. A digest of the protocol:
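ATP-based luminescence, 16 h compound exposure at 37 C, p53RE-bla HCT-116 cells at 4,000/well.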
`O=C(Oc1ccccc1)c1cccc(C(=O)Oc2ccccc2)c1`: the Potency entry was “inactive”. Same read-out and setting: then `O=C(Nc1ccc(Cl)cc1)Nc1ccc(Cl)c(Cl)c1`, with “inactive”. On the same count and under the same terms, in the case of `CC(C)(C)c1ccc(O)c(O)c1` it was “inactive”.

As to `CCCCC(CC)COC(=O)c1ccccc1C(=O)O` (configuration not stated), the Potency result was “inactive”.

A short description of the next test: qHTS assay for measurement of the activity of small molecule inhibitors on Zika virus induced Caspase-3 activity in human astrocytoma cells (AID 1224859). Particulars: SNB-19 ZIKV-induced caspase-3/7, luminescence, 6 h; series mostly up to 45.7 µM. In a few lines:
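Luminescence read-out (Caspase-Glo 3/7, 30 min RT) of caspase activity in SNB-19 cells infected 6 h with ZIKV, 2 FFU/cell, after 1 h compound pretreatment; % inhibition from induction normalised to uninfected (0%) and infected (100%) wells.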
`CC(C)=CCC/C(C)=C/CC/C(C)=C/C(=O)OCC(=O)[C@@]1(O)CC[C@H]2[C@@H]3CCC4=CC(=O)C=C[C@]4(C)[C@H]3[C@@H](O)C[C@@]21C`: the call was inactive.

As for `O=C(O)CNC(=O)CNC(=O)CNC(=O)CSC(=O)c1ccccc1`, the compound was classed as inactive. Same read-out and setting: in the case of `CC(=O)N[C@@H](CO)C(=O)N[C@@H](CC(=O)O)C(=O)N[C@@H](CCCCN)C(=O)N1CCC[C@H]1C(=O)O` (Ac-SDKP-OH) it was “inactive”; in that of `CSCC[C@H](NC(=O)[C@H](Cc1c[nH]c2ccccc12)NC(=O)CCNC(=O)OC(C)(C)C)C(=O)N[C@@H](CC(=O)O)C(=O)N[C@@H](Cc1ccccc1)C(N)=O`, “inactive”; in that of `CC(C)(C)C(O)/C=C/c1ccc2c(c1)OCO2` (configuration not stated), “inactive”. On the same count and under the same terms, in the case of `NC(N)=NCCCCN=C(N)N` it was “inactive”. On the same count and under the same terms, in the case of `Cc1cc2nc3ccc(=[N+](C)C)cc-3sc2cc1N` it was “inactive”. Take `Cc1sccc1Br`: the outcome was inactive. Still for that read-out and setting: then `Cc1ccc(Cl)c(OCC(O)CNC(C)(C)C)c1` (configuration not stated), with “inactive”; and `O=C(OCC1(COC(=O)c2cccnc2)CCCC(COC(=O)c2cccnc2)(COC(=O)c2cccnc2)C1O)c1cccnc1`, with “inactive”. Same read-out and setting: then `CN1Cc2cc(C(=O)N3CCC(C4CCNCC4)CC3)ccc2NC(CC(=O)O)C1=O` (configuration not stated), with “inactive”; and `O=C(CCC1CCN(Cc2ccccc2)CC1)c1ccc2c(c1)NCCCC2`, with “inactive”. Still for that read-out and setting: then `CCCCC(CC)CNC(=O)CC(C)OC(=O)CCC(=O)O` (configuration not stated), with “inactive”. `O=C(c1cc(O)c(O)c(O)c1)c1ccc(O)c(O)c1O`: the outcome was inactive. On the same count and under the same terms, in the case of `NC(=O)NS(=O)(=O)c1ccc(Cl)cc1` it was “inactive”. Same read-out and setting: then `O=C1Nc2ccccc2C1(c1ccc(O)cc1)c1ccc(O)cc1`, with “inactive”. On the same count and under the same terms, then `O=C(Oc1ccccc1)c1cccc(C(=O)Oc2ccccc2)c1`, with “inactive”; and `COC(=O)c1cc(Cl)ccc1OC`, with “inactive”; and `O=C(Nc1ccc(Cl)cc1)Nc1ccc(Cl)c(Cl)c1`, with “inactive”. `CC(C)(C)c1ccc(O)c(O)c1`: the compound was called inactive.

On to `COc1ccc([C@@H]2Sc3ccccc3NC(=O)[C@@H]2O)cc1`, for which the result was inactive. Still for that read-out and setting: then `CC(=O)OCC(=O)Nc1cc(C#N)cc(NC(=O)COC(C)=O)c1Cl`, with “inactive”.

Take `CC(C(O)c1ccccc1)N(C)CCOC(c1ccccc1)c1ccccc1` (configuration not stated): the compound was called inactive. As to `CCCc1c2oc(C(=O)O)cc(=O)c2cc2c(=O)cc(C(=O)O)n(CC)c12`, the call was inactive. The same measure, in the same setting: in the case of `CCCCC(CC)COC(=O)c1ccccc1C(=O)O` (configuration not stated) it was “inactive”; in that of `O=C1CC2(CCCC2)CC(=O)N1`, “inactive”; in that of `COc1ccc(/C(C)=C/C(=O)O)c(OC)c1`, “inactive”. Still for that read-out and setting: then `CCCc1ncc(C(=O)O)s1`, with “inactive”; and `CC(C)(C)C(=O)OCOC(=O)C1N2C(=O)CC2S(=O)(=O)C1(C)C` (configuration not stated), with “inactive”. Same read-out and setting: in the case of `CC(=O)c1ccc(O)c(C(N)=O)c1` it was “inactive”; in that of `CC[N+](CC)(CC)CCOC(=O)C(C1CCCC1)C1CCCC1`, “inactive”. For `CC(=O)N(CC(O)CO)c1c(I)c(C(=O)NCCO)c(I)c(C(=O)NCC(O)CO)c1I` (configuration not stated), the result was inactive. On the same count and under the same terms, in the case of `CO[C@@H]1[C@@H](OC)[C@H](C)[C@@](O)(CC(=O)O)O[C@H]1[C@H](C)[C@H]1O[C@@]2(CC[C@@](C)([C@H]3CC[C@@](C)([C@@H]4O[C@@H]([C@H]5O[C@](C)(O)[C@H](C)C[C@@H]5C)C[C@@H]4OC4C[C@H](OC)[C@@H](OC)[C@H](C)O4)O3)O2)C[C@H](O)[C@H]1C` (some centres not stated) it was “inactive”; in that of `N#C/C(=C1/SC[C@@H](c2ccc(Cl)cc2Cl)S1)n1ccnc1`, “inactive”. Still for that read-out and setting: then `O=C(NN1CCCC1)NS(=O)(=O)c1ccc(Cl)cc1`, with “inactive”; and `Cn1cc(S(C)=O)c(=O)c2ccc(F)cc21` (configuration not stated), with “inactive”.
